Test results reported in the supplement of paper PMC6555819.

Key:
Experiment in all cases: PBM binding z-score (relative to random genomic background probes); higher = stronger binding; sequences stand for … in GC…GCGATTGACAGCGTAGAATGAAGG
[1] = tested on: FXR:RXRa (NR concentration 270 nM, RXRa partner concentration 90 nM)
In short: (§1)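 Ligand-free nuclear receptor dimers were applied to custom Agilent 4×180K protein-binding microarrays whose double-stranded probes carried direct-repeat seeds, single-nucleotide variants, half-site ablations and random human genomic background sequences in 34-nt variable regions. Incubation lasted 1 h. Binding z-scores were computed against the random background probes from regression-normalized fluorescence.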

[2] = tested on: LXRa:RXRa (NR concentration 270 nM, RXRa partner concentration 90 nM)
In short: as §1

[3] = tested on: LXRa homodimer (NR concentration 270 nM)
In short: as §1

[4] = tested on: LXRb:RXRa (NR concentration 270 nM, RXRa partner concentration 90 nM)
In short: as §1

[5] = tested on: LXRb homodimer (NR concentration 270 nM)
In short: as §1

[6] = tested on: PPARa:RXRa (NR concentration 270 nM, RXRa partner concentration 90 nM)
In short: as §1

[7] = tested on: PPARg:RXRa (NR concentration 180 nM, RXRa partner concentration 90 nM)
In short: as §1

[8] = tested on: PPARg:RXRa 270nM:90nM, anti-RXR (NR concentration 270 nM, RXRa partner concentration 90 nM)
In short: as §1

[9] = tested on: PPARg:RXRa 30nM:10nM, anti-RXR (NR concentration 30 nM, RXRa partner concentration 10 nM)
In short: as §1

[10] = tested on: PPARg:RXRa 90nM:30nM, anti-RXR (NR concentration 90 nM, RXRa partner concentration 30 nM)
In short: as §1

[11] = tested on: PPARg:RXRa DBDmut IVT, anti-RXR (DBD mutation: RXRa K156A/R161A, NR concentration 270 nM, RXRa partner concentration 90 nM)
In short: as §1

[12] = tested on: PPARg:RXRa IVT, anti-PPARg (NR concentration 270 nM, RXRa partner concentration 90 nM)
In short: as §1

[13] = tested on: PPARg DBDmut:RXRa IVT, anti-PPARg (DBD mutation: PPARg1 K132A/R137A, NR concentration 270 nM, RXRa partner concentration 90 nM)
In short: as §1

[14] = tested on: PPARg DBDmut IVT, anti-PPARg (DBD mutation: PPARg1 K132A/R137A, NR concentration 270 nM)
In short: as §1

[15] = tested on: PPARg homodimer (NR concentration 180 nM)
In short: as §1

[16] = tested on: PXR:RXRa (NR concentration 270 nM, RXRa partner concentration 90 nM)
In short: as §1

[17] = tested on: PXR homodimer (NR concentration 270 nM)
In short: as §1

[18] = tested on: RARa:RXR (NR concentration 270 nM, RXRa partner concentration 90 nM)
In short: as §1

[19] = tested on: RARa homodimer (NR concentration 270 nM)
In short: as §1

[20] = tested on: RARb:RXRa (NR concentration 270 nM, RXRa partner concentration 90 nM)
In short: as §1

Row | Sequence | PBM binding z-score [1] | PBM binding z-score [2] | PBM binding z-score [3] | PBM binding z-score [4] | PBM binding z-score [5] | PBM binding z-score [6] | PBM binding z-score [7] | PBM binding z-score [8] | PBM binding z-score [9] | PBM binding z-score [10] | PBM binding z-score [11] | PBM binding z-score [12] | PBM binding z-score [13] | PBM binding z-score [14] | PBM binding z-score [15] | PBM binding z-score [16] | PBM binding z-score [17] | PBM binding z-score [18] | PBM binding z-score [19] | PBM binding z-score [20]
1 | TCTATTAGCTGAAGGGCAACCGACGAGTCCGTTT | -0.0805 | 0.244 | -0.393 | 0.444 | -0.429 | 0.629 | 0.0411 | 1.66 | 2.6 | 2.2 | 1.6 | 0.162 | 0.664 | 0.466 | -0.169 | 0.472 | 0.237 | 0.362 | -0.62 | 1.29
2 | TCTTGTAGATAAAAGGTTAAGAAAGCCGAAGCCT | 1.26 | 1.93 | -0.0435 | 1.85 | 0.124 | 3.26 | 3.62 | 5.64 | 4.77 | 5.98 | 2.1 | 1.64 | 0.235 | 0.63 | 1.07 | 1.4 | 0.0184 | 1.84 | 0.655 | 1.91
3 | GCTTGTAGATGAAGGTTAAGAAAGACTAAGCTAA | -0.515 | 0.357 | -0.563 | -0.0135 | -0.789 | 0.816 | 0.15 | 0.943 | -0.144 | 0.254 | 0.000874 | 0.405 | 0.135 | -0.0594 | -0.126 | 0.0589 | -0.403 | 0.444 | -0.213 | 0.535
4 | CAAACTACGTCAAGGTCAAAGTCGGTTTGTGCCA | 4.66 | 4.23 | 2.86 | 3.54 | 1.01 | 4.35 | 1.43 | 2.55 | 0.626 | 1.7 | 0.822 | 1.93 | 0.681 | 0.932 | 2.33 | 4.63 | 2.94 | 4.28 | 0.409 | 4.04
5 | TGAATGAGGTTATAAGGTCAGGGAACGTTGCAAA | 5.12 | 4.24 | 0.615 | 3.38 | 0.153 | 5.17 | 5.07 | 5.43 | 2.33 | 4.46 | 2.58 | 4.37 | 1.54 | 1.21 | 2.82 | 4.17 | 0.241 | 5.68 | 0.814 | 3.88
6 | GGAACGCGGGCATTCGAGTTGATAGCATGGCGAT | -0.388 | -0.465 | -0.588 | -1.04 | -1.3 | -1.13 | -0.044 | -0.711 | -0.908 | -0.624 | -0.393 | -0.666 | -1.41 | -1.44 | -1.1 | -0.103 | -0.449 | -0.652 | -1.13 | -0.209
7 | ATATGTAGGTTACACCCGGGTCATTCAGGCTATG | 2.03 | 4.01 | 1.46 | 3.12 | 0.769 | 4.84 | 6.51 | 5.36 | 3.01 | 4.69 | 7.06 | 7.68 | 2.55 | 1.68 | 1.71 | 3.62 | 1.57 | 3.89 | 0.619 | 2.35
8 | TGAGTGAGGTTATAAGATCAGGGAACGTTGCAAA | 1.06 | 1.07 | -0.22 | 0.866 | 0.134 | 2.47 | 0.711 | 1.23 | 0.53 | 0.855 | -0.596 | 0.754 | 0.555 | -0.0846 | 0.652 | 0.754 | 0.0305 | 1.06 | 0.466 | 1.25
9 | CCTACTTGGCCAAAGGTCATTGATTCCAATGCTC | 5.47 | 5.24 | 4.8 | 5.11 | 1.42 | 5.78 | 9.42 | 8.35 | 8.32 | 9.45 | 2.53 | 4.83 | 0.228 | 0.876 | 3.67 | 5.46 | 2.07 | 5.85 | 1.65 | 4.57
10 | CCTTACGGGTCACTGACTGGTTATAGCATTTGGA | 5.56 | 3.75 | 0.422 | 3.15 | -0.0702 | 4.99 | 4.13 | 4.14 | 1.38 | 2.81 | 3.65 | 3.69 | 0.987 | 0.315 | 3.15 | 3.1 | 0.287 | 4.06 | 2.05 | 4.02
11 | GCAGAAAGGTGAAACGCAGGTAACTCAGGGTGGC | 1.58 | 1.62 | -0.633 | 0.912 | -1.18 | 3.5 | 1.57 | 2.32 | -0.0918 | 1.39 | 3.02 | 2.42 | -0.00989 | -0.405 | 0.213 | 0.633 | -0.804 | 1.9 | -0.501 | 2.88
12 | TATTGTAGATCAAGCAGGTTAAGAAAGCCTGAGT | -0.385 | 0.0261 | -0.0497 | -0.0709 | 0.0382 | 0.359 | -0.08 | 0.334 | 0.0668 | 0.218 | 0.302 | 1.02 | 0.542 | 0.816 | 0.0743 | 0.218 | -0.248 | 0.378 | 0.348 | -0.0192
13 | CTACCAAGTTGAACAAGGTCGTTGATTACTATTC | 1.16 | 1.41 | 0.853 | 1.91 | 0.134 | 1.73 | 0.0728 | 0.171 | 0.12 | 0.362 | 0.743 | 0.688 | 0.967 | 0.704 | 1.45 | 2.65 | 4.18 | 1.96 | 1.44 | 1.29
14 | AGTCAAGGTTCAGGACGAGGTAACGTAAAGCACG | 2.68 | 1.82 | 0.192 | 1.05 | -0.0826 | 2.34 | 1.97 | 2.16 | 0.624 | 1.34 | -0.591 | 0.701 | -0.373 | 0.579 | 0.61 | 1.35 | 0.133 | 1.95 | 0.0883 | 2.38
15 | TCGAGTAGGTTAGGGGCACTCAGAATGGCGTCGA | 0.134 | -0.0493 | -0.34 | 0.556 | -0.72 | 0.994 | 0.844 | 1.91 | 0.959 | 1.64 | 1.87 | 1.32 | -0.303 | -1.43 | 0.271 | 0.155 | -0.021 | 0.491 | -0.62 | 0.927
16 | CGTCCAAGGTCAGCAGGTCCGTGAAAGCGACGTG | 4.81 | 3.09 | -0.42 | 2.19 | -0.0479 | 4.13 | 2.24 | 3.15 | 0.0631 | 1.82 | 2.55 | 2.38 | -0.178 | -1.09 | 1.99 | 2.47 | 0.631 | 3.08 | 0.18 | 4.86
17 | CCAGCTAGGTCAATGGTCAGCTAAAGCAGCTCGC | 2.92 | 2.06 | -0.24 | 1.27 | -0.685 | 3.2 | 5.08 | 5.75 | 3.27 | 5.34 | 4.9 | 4.47 | -0.141 | -0.0695 | 1.28 | 0.737 | -0.176 | 1.49 | -0.163 | 3.73
18 | TCATATAGGTAAATGCCAGGTGAAAGTCCGATCT | 1.31 | 1.12 | 0.378 | 0.902 | 0.0242 | 1.62 | 0.873 | 2.48 | 3.67 | 3.1 | 4.32 | 2.79 | 1.11 | 0.542 | 0.867 | 0.553 | 0.292 | 1.21 | 0.678 | 0.624
